PMC4336329 (PLoS ONE, 2015)
Among all 310,000 compounds or so, about 14,000 (4.5%) showed an effect of 50% or more. Effects have a minus sign here. This excerpt belongs to a sample that is enriched for strong results.

target: human ether-à-go-go-related gene (hERG) potassium channel (human, UniProt Q12809); assay: primary screen, population patch clamp on CHO cells stably expressing hERG; higher = less effect of the substance
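Note: peak tail current of the secondary pulse compared with the same well before compound.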

human ether-à-go-go-related gene (hERG) potassium channel, sequence (Q12809 whole entry, looked up): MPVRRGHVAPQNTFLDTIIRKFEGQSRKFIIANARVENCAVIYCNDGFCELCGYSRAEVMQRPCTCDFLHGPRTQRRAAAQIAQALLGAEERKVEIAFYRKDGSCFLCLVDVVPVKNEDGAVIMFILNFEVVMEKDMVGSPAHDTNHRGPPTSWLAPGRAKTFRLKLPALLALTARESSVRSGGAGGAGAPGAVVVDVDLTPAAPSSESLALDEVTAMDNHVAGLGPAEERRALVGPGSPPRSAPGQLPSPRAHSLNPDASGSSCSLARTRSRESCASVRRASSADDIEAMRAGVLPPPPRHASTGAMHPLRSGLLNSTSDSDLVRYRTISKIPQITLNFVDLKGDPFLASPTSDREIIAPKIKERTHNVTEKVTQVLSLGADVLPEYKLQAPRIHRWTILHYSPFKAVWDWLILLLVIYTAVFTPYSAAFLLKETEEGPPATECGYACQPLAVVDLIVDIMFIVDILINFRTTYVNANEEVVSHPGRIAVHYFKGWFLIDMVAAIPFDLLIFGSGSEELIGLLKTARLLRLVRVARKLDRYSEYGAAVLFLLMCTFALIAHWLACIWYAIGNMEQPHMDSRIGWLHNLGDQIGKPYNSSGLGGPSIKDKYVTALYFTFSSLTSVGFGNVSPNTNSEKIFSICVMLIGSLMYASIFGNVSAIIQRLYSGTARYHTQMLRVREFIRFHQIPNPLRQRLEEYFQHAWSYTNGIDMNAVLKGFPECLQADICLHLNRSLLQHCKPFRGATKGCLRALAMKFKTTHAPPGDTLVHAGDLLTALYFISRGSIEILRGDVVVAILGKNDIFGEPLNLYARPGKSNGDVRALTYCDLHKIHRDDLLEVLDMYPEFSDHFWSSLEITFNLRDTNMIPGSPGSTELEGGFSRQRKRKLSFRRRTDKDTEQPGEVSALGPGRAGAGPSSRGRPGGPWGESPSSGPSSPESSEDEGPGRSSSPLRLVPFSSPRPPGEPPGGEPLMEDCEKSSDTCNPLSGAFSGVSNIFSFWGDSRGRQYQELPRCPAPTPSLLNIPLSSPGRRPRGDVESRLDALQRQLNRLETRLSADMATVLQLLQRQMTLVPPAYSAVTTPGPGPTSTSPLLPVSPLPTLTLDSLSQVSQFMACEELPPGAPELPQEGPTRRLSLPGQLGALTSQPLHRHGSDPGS

SMILES	hERG current change (%, negative = inhibition) at 10uM [%]
CC(CN1CCN(c2ccccc2)CC1)c1ccccc1 (stereo not drawn)	-25.5
CCOP(=O)(c1ccccc1)c1nc(-c2ccccc2Cl)oc1N1CCCCC1 (stereo not drawn)	-11.4
Cc1ccc(C(=O)N2N=C(c3ccccc3O)CC2c2ccccc2)cc1 (stereo not drawn)	14.6
CC(=NCCCn1ccnc1)c1c(O)n(C)c(=O)n(C)c1=O	-9.42
Cc1ccc(N2CCOCC2)c2c1C(=O)c1ccccc1C2=O	-19.1
O=c1c2cn[nH]c2[nH]c(=S)n1-c1ccccc1F	24.8
CCOC(=O)c1ccc(Nc2cc(C)nc3nc(C)nn23)cc1	-53
CCN(CC(=O)NCc1cccs1)C(=O)c1ccc(S(=O)(=O)Nc2ccccc2Cl)cc1	-26.8
CCn1nnc(NC(=O)c2cc3ccccc3o2)n1	4.36
Cc1ccc(-c2cc(C(=O)N/N=C/C=C/c3ccccc3)n[nH]2)o1	-7.76
Cc1ccc(OCCCCNC2CCCC(C)C2C)c(C)c1.O=C(O)C(=O)O (stereo not drawn)	-56.9
CC1C(C#N)=C(N)OC2=C1C(=O)CC(C)(C)C2 (stereo not drawn)	9.35
COc1cccc(SCC2CSc3nc4ccccc4c(=O)n32)c1 (stereo not drawn)	-22.3
FC(F)(F)c1ccccc1CN1CCCC(N2CCN(c3ccccc3)CC2)C1 (stereo not drawn)	-0.712
CCOc1ccccc1OCCCC(=O)N(CC)CC(=O)Nc1c(F)cccc1F	-1.78
O=C(/C=C/c1cccs1)NC(=S)Nc1ccc(C(=O)O)cc1	6.78
CCn1c2ccccc2c2nnc(SCCN3CCOCC3)nc21	3.2
N=c1c(C(=O)NCc2ccc(F)cc2)cc2c(=O)n3ccccc3nc2n1Cc1ccco1	-77.8
O=C(C1=C[C@H](c2coc3ccccc3c2=O)C[C@H](OCc2ccc(CO)cc2)O1)N1CCOCC1	-49.7
COc1ccc2oc(C(=O)OCC(=O)N3CCC(C)CC3)c(C)c2c1	-0.112
NC(=O)CSC1=Nc2ccccc2C2=NC(CC(=O)NCc3cccs3)C(=O)N12 (stereo not drawn)	11.2
COC(=O)C1=C(C)N(Cc2ccccc2)C(=S)N[C@H]1c1ccccc1	-2.64
O=c1c2ccccc2nnn1CSc1nnc(-c2cccnc2)n1-c1ccccc1F	11.5
COc1ccc(/C=N/NC(=O)c2cc(OC)c(OC)c(OC)c2)cc1CN1CCc2cc(OC)c(OC)cc2C1C (stereo not drawn)	-73.4
